Screening results deposited in PubChem BioAssay by National Center for Advancing Translational Sciences (NCATS).
VACV Venus inh = vaccinia inhibition (Venus reporter); AID 720580; Potency, µM (series often up to 36.5 µM), for the others: at the top dose activity change, negative = inhibition, hits mostly inhibitors; Vaccinia virus Venus reporter expression, fluorescence; hit rate 0.46% among 330,000; calls by dose curve; tested in A549 cells; note: potency is the fitted concentration of half-maximal effect; nearly all actives have a fitted effect of over 30% in size
HCMV antiviral = human cytomegalovirus inhibition; HFF cells, HCMV-luciferase reporter, 72 h; stronger effect = lower value; activity change, negative = inhibition, % at 57.5 µM; hit rate 4.5% among 410,000; in the data active = activity change below about -60%; inconclusive = no clear call, values can overlap the other calls; inactive = above about -39%
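Compounds were evaluated in HFFs infected with an HCMV luciferase reporter virus (MOI 1 PFU/cell). Luciferase in lysates collected 72 h post infection served as the replication measure.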
Lassa entry inh = inhibitors of Lassa virus binding or cell entry; Lassa virus pseudotype entry inhibition, cell reporter; Potency, µM (highest dose often 37.9 µM), for the others: at the top dose activity change, negative = inhibition, usual class: inhibitors; hit rate 1.2% among 300,000; calls by dose curve; tested in HEK293 cells; note: potency is the fitted concentration of half-maximal effect; nearly all actives have a fitted effect of over 50% in size
Marburg entry inh = Marburg virus entry inhibition | AID 540276 | Potency, µM (top dose mostly 37.8 µM), without a hit: top-dose activity change, negative = inhibition, hits mostly inhibitors | Marburg virus pseudotyped entry inhibition, cell reporter | hit rate 1.8% among 300,000; calls by dose curve; tested in HEK293 cells; note: potency is the fitted concentration of half-maximal effect
FMDV antiviral = antivirals against foot and mouth disease virus. FMDV antiviral cell-based qHTS. AID 1159524. hit rate 1.2% among 410,000. Potency, µM (series often up to 57.9 µM), for inactives: top-dose activity change, negative = inhibition, most hits filed as inhibitors; calls by dose curve; tested in HEK293T cells; note: read-out not given here; potency is the fitted concentration of half-maximal effect; nearly all actives have a fitted effect of over 45% in size
Vaccinia mCherry = inhibitors of vaccinia virus infection (mCherry reporter signal); Vaccinia virus mCherry reporter infection, fluorescence; Potency, µM (highest dose often 36.5 µM), for the others: at the highest dose activity change, negative = inhibition, hits mostly inhibitors; hit rate 0.63% among 310,000; AID 720579; calls by dose curve; tested in A549 cells; note: potency is the fitted concentration of half-maximal effect; nearly all actives have a fitted effect of over 35% in size
The depositor's hits bear a star; i = inactive; u = inconclusive; x = no result shown; + = active, no number; [ ] = dose if it differs, or a comment. A selection: hits, their analogues and other compounds. The true share with any hit is near 6.5%. % is set by controls: 0 for no effect and ±100 for the full control effect.

SMILES	VACV Venus inh	HCMV antiviral	Lassa entry inh	Marburg entry inh	FMDV antiviral	Vaccinia mCherry
Cc1ccc(C(=O)Nc2ncc(C)s2)s1	-14.5%	1.0	5.01µM*	2.82µM*	-10.1%	-15.5%
CN1CCN(C2=C(Cl)C(=O)N(C3CCCCC3)C2=O)CC1	x	-95.3*	0.7%	16.8%	-23.1%	x
C[C@@H]1C=CCCO[C@]12C(=O)N(Cc1ccc(Br)cc1)c1cccc(Br)c12	x	x	x	7.2%[14.2 µM]	x	x
Cc1ccc(-c2[nH]nc(N)c2N=Nc2cccc(Cl)c2C)cc1	u	-28.0	u	20µM*	u	u
CCNC(=O)c1cnc2sc(N3CCCCCC3)nn2c1=O	-8.4%	39.8	18.7%[46.1 µM]	x	13.3%	-9.2%
CCc1ccc(-n2nc(CO)c(C(=O)NC)n2)cc1	-2.0%	21.1	4.7%[46.1 µM]	u	39.1%	-2.8%
COc1ccc2[nH]c(C(=O)N/N=C/c3ccc(O)cc3O)cc2c1	u	-89.7*	x	x	15.9%	u
CN(C)S(=O)(=O)c1ccc(C(=O)Nc2ccc(F)cc2F)cc1	-17.9%	28.3	x	x	3.1%	i
O=C(CCCN1C(=O)/C(=C/c2ccccc2Cl)SC1=S)NNC(=O)c1cccnc1	x	-36.5	x	x	u	x
CCn1cnc2c(Nc3cccc(Cl)c3)nc(N[C@@H]3CCCC[C@H]3N)nc21	x	x	x	6.31µM*	x	x
COc1cc2c(cc1OC)[C@@H]1N(C)c3ccccc3[C@@]13CCN[C@H]3C2	x	-2.4	x	x	x	x
Cc1nnc(NC(=O)CCS(=O)(=O)c2ccccc2)s1	-21.2%	119.7	u	-22.4%[46.1 µM]	29.5%	u
Cc1cccc2cc(CN(CC3CCCO3)C(=O)C3CC3)c(N(C)C)nc12 (stereo unspecified)	2.1%	x	x	x	-2.1%	-10.5%
Oc1ccc(N=Nc2ccc3c(c2)OCCO3)c2ncccc12	x	-103.0*	x	x	3.98µM*	x
CCOC(=O)c1c(-c2ccc(F)cc2)csc1NC(=O)CCN1CCOCC1	-15.3%	36.0	-24.6%	9.5%	-12.6%	-9.4%
COc1ccc(C(=O)NCc2nnc(SCC(=O)Nc3ccc(F)cc3)n2-c2ccccc2)cc1	-10.7%	0.8	u	21.1%[46.1 µM]	5.3%	0.5%
CN1CCN(C2Cc3ccc(F)cc3Sc3cc(F)c(Cl)cc32)CC1 (stereo unspecified)	u	-95.5*	u	u	1.7%	u
O=c1ccc2ccccc2n1Cc1cccc(F)c1	x	-62.3*	x	x	10.0%	x
COc1ccccc1C=NN=C(N)C(N)=NN=Cc1ccccc1OC	-10.5%	-5.5	-8.9%	2.0%	-6.5%	-1.1%
NCCOc1ccc(C23CC4CC(CC(C4)C2)C3)cc1	x	-85.0*	x	x	u	x
c1ccc(C(Cc2nc(-c3ccncc3)no2)c2ccccc2)cc1	x	-68.8*	u	3.5%	u	x
CCN(Cc1ccccc1)S(=O)(=O)c1cc(C(=O)Nc2cc(Cl)cc(Cl)c2)ccc1F	u	-96.7*	u	x	u	-25.6%
COc1ccc(C(O)C(CN2CCOCC2)c2ccccc2)cc1F (stereo unspecified)	x	-8.0	-1.8%	5.7%	4.9%	x
CCO[C@H](c1cc(OC)cc([N+](=O)[O-])c1OC)[C@H](C)[C@@H](OC)[C@H](C)/C=C/CC(=O)OC	x	x	x	1.2%[14.2 µM]	x	x
Cc1ccccc1NC1=CC(=O)CC(C)(C)C1	x	32.9	-2.3%	-2.1%	6.8%	x
SMILES	VACV Venus inh	HCMV antiviral	Lassa entry inh	Marburg entry inh	FMDV antiviral	Vaccinia mCherry
CCCC(=O)Nc1nc(-c2ccccc2)ns1	-14.8%	54.8	20.6µM*	u	17.0%	-2.9%
Cc1cc(N(C)C)cc(C)c1C=O	-11.1%	x	x	x	x	-12.1%
COc1ccc(N=C2S/C(=C\c3cc(C)n(C)c3C)C(=O)N2C)cc1	-28.6%	-8.4	4.47µM*	u	-14.4%	x
CC(CNC(=O)c1sc2ncccc2c1-n1cccc1)c1ccccc1 (stereo unspecified)	-8.1%	-29.3	-7.0%[46.1 µM]	x	0.0%	-7.5%
Cn1cc([N+](=O)[O-])c(C(=O)Nc2sc3c(c2C#N)CCC3)n1	x	-101.2*	x	x	10.2%	x
CN(C)CC1CC/C(=C\c2ccc(O)cc2)C1=O (stereo unspecified)	-20.4%	-76.2*	11.2µM*	u	u	u
Cn1cc(-c2ccc3c(c2)N(CC2CCCCC2)C(=O)COC3)cn1	x	19.5	x	x	x	x
O=C(Nc1cccc(F)c1)c1ccc2oc(=O)n(Cc3ccccc3)c2c1	-11.7%	-68.4*	-11.7%[46.1 µM]	x	u	-17.0%
COc1ccccc1NC(=O)C(=O)N/N=C/c1ccc([N+](=O)[O-])s1	x	-26.7	x	x	-19.1%	x
COc1ccc(C(c2nnnn2-c2c(C)cccc2C)N2CCC(n3c(=O)[nH]c4ccccc43)CC2)cc1 (stereo unspecified)	-29.1%	-69.0*	x	x	u	-20.8%
Cc1onc(-c2ccccc2)c1C(=O)Nc1sc2c(c1C(N)=O)CCC2	x	u	0.2%	u	-7.2%	x
O=C1Nc2ccc(F)cc2C12SCCS2	-10.4%	-106.7*	u	-7.8%	-4.1%	-5.5%
CCc1nc2c(OCc3ccc(Cl)cc3)cccn2c1N(C)C(=O)c1ccco1	u	-76.7*	x	x	28.2µM*	u
Cc1c(CC(=O)NCCCC(=O)O)c(=O)oc2cc3c(cc12)CCC(C)(C)O3	-6.5%	-86.2*	u	u	6.31µM*	-4.1%
CCOC(=O)c1ccc(CNc2ncnc3nc[nH]c23)cc1	-29.8%	x	x	x	x	-28.5%
COc1ccc(C2C(C(=O)N3CCOCC3)CCC(=O)N2c2cc(OC)c(OC)c(OC)c2)cc1 (stereo unspecified)	-6.1%	-27.9	1.5%	u	-4.6%	-12.8%
O=C(NC(=S)Nc1ccccc1O)c1cncc(Br)c1	u	u	-22.8%	-5.3%	31.5%	14.1µM*
Cc1onc(-c2ccccc2)c1C(=O)Nc1sc2c(c1C#N)CCC2	x	u	u	4.61µM*	u	x
COc1cccc(/C=N/NC(=O)c2nc(-c3ccccc3)cc(-c3ccccc3)n2)c1O	-17.4%	-97.2*	u	u	0.0%	-21.2%
CN(C)C(=O)c1ccc(-c2cc3c(Nc4ccc(OC(F)(F)F)cc4)nccc3n2C)cc1	x	-24.5	x	x	x	x
O=C(Nc1ccc(N2CCN(c3ncccc3C(F)(F)F)CC2)nc1)c1cccs1	20µM*	-86.3*	11.2µM*	12.6µM*	12.6µM*	14.1µM*
C=CCn1c(SCC(=O)c2cccs2)nnc1-c1cccc(OC)c1	-8.6%	19.7	7.9%	10.6%	x	-17.5%
COc1ccccc1CNc1nc(-c2ccccc2OC)nc2ccccc12	x	x	x	x	-28.3%	x
